# From PubChem BioAssay AID504332 (National Center for Advancing Translational Sciences (NCATS), 2011)
# “And” between values parts separate entries of the source, which are not always exact repeats. Identical values can stand only once. The campaign covered roughly 350,000 compounds. About 31,000 (8.9%) were called active. A call without a number means that no potency is given here. Not shown: some 15% with an inconclusive outcome. Calls follow the shape of the dose curve; as a rule, active = well fitted inhibition curve with a large enough effect; inconclusive = small, poorly fitted or top-dose-only effect; inactive = no such curve, though single readings can be large or run the other way. The full list was thinned out, with actives kept by preference. A structure can be active in one record and inactive in another.
# Biological target: Histone-lysine N-methyltransferase EHMT2 (Homo sapiens) (UniProt Q96KQ7)
# Sequence (Q96KQ7 913-1193 limits assumed): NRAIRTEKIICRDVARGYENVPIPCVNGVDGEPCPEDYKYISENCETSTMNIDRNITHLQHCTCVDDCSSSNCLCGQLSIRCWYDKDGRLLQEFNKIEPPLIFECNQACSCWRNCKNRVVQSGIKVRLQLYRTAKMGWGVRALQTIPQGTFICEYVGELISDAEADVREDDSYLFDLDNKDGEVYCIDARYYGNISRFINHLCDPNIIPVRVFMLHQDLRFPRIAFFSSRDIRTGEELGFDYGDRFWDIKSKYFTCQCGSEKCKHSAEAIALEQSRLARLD
# Experiment: qHTS Assay for Inhibitors of Histone Lysine Methyltransferase G9a; also: nearly all actives have a fitted effect of over 75% in size
# Conditions: G9a H3K9 monomethylation, AlphaScreen, 2 h; series mostly up to 102 µM
# Summary of the method: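 G9a (20 nM) preincubated 15 min RT with compounds, then 500 nM biotinylated H3K9 peptide and 20 uM SAM added; 2 h RT reaction. Monomethyl-H3K9 product detected by AlphaScreen with anti-H3K9me1 antibody, streptavidin donor and anti-rabbit IgG acceptor beads.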
# Potency is read from the fitted curve at half-maximal effect.
SMILES,"activity, negative = inhibition",Potency
COc1ccc(CN2CCN(c3ccccc3F)CC2)c(OC)c1,,11.2 µM (active)
COC(=O)COc1cc(C)cc2oc(=O)c3c(c12)CCCC3,27.9% [at 59 µM] (inactive),
CCCCCCCCCCCCCC(=O)O[C@@H]1[C@@H](C)[C@@]2(O)[C@@H](C=C(CO)C[C@]3(O)C(=O)C(C)=C[C@@H]23)[C@@H]2C(C)(C)[C@]12OC(C)=O,8.77% [at 59 µM] (inactive),
CCOP(=S)(OCC)SCOC(=O)NCC(=O)OC,22% [at 59 µM] (inactive),
O=c1[nH]c(=O)n(-c2ccc(F)cc2)c(O)c1C=NCCN1CCCCC1,inactive,
Cc1ccccc1NC(=O)COC(=O)c1cc(C)n(C2CC2)c1C,inactive,
CCCCC/C=C\C/C=C\C/C=C\C=C\[C@H](CCCC(=O)O)OO,inactive,
O=c1c2ccccc2nc(-c2ccco2)n1-c1ccc(Br)cn1,11% [at 59 µM] (inactive),
CC(C)n1c(=O)c(C=Nc2ccc(Br)cc2)c(O)n(Cc2ccco2)c1=O,1.83% [at 59 µM] (inactive),
c1ccc2sc(N3CCNCC3)nc2c1,inactive,
COc1cc(-n2c(=S)[nH]c3ccc(C)cc3c2=O)c(Cl)cc1Cl,20.4% [at 12.7 µM] (inactive),
CN1CCN(Cc2ccccc2C(F)(F)F)CC1,-12.5% [at 59 µM] (inactive),
C=CCN(CC=C)C(=O)Nc1ccc(OCC)cc1,inactive,
COc1ccc(C(=O)C2CN(C)CC2C(=O)c2ccc(OC)cc2)cc1 (stereo not drawn),inactive,
CCOC(=O)c1c(N)n(CCN2CCOCC2)c2nc3ccccc3nc12,inactive,
CCCCC/C=C\C/C=C\C/C=C\C/C=C\CCCCCC(=O)NCCO,,inactive and 12.6 µM (active)
Cc1cc(C)cc(NC(=S)NC2CC3CCCC(C2)N3Cc2cccs2)c1 (stereo not drawn),inactive,
CC(=NCc1ccc2c(c1)OCO2)c1c(O)[nH]c(=O)[nH]c1=O,-21.4% [at 12.7 µM] (inactive),
CCCCCCCCc1[se]c2ccccc2c1Br,inactive,
CC(C)C(N)C(=O)OCCOCn1cnc2c(=O)[nH]c(N)nc21 (stereo not drawn),-19.5% [at 2.33 µM] (inactive),
COP(=O)(OC)C(NC(=O)c1ccc(C)cc1)C(Cl)(Cl)Cl (stereo not drawn),inactive,
CC(=O)c1c(O)c(C)c(O)c(Cc2c(O)c3c(c(C(=O)/C=C/c4ccccc4)c2O)OC(C)(C)C=C3)c1O,,14.1 µM (active) and 2.12 µM (active)
O=C(CSC1c2ccccc2-c2ccccc21)N/N=C/c1ccccc1,inactive,
COC(=O)CN1C(=O)C2(C(C(=O)OC)=C(N)Oc3ccccc32)C2=C1CC(C)(C)CC2=O (stereo not drawn),17.5% [at 59 µM] (inactive),

SMILES,"activity, negative = inhibition",Potency
CC(=NCC1CCCO1)c1c(O)n(-c2ccccc2)c(=O)[nH]c1=O (stereo not drawn),inactive,
CN(C)c1ccc(NC(=O)CN2C3CCCC2CC(NC(=O)c2ccccc2)C3)cc1 (stereo not drawn),,50.1 µM (active)
Cc1noc(C)c1CSc1nc2cc(S(=O)(=O)N3CCOCC3)ccc2o1,,3.16 µM (active)
CC[N+](CC)(CC)CCCCCCCCCC[N+](CC)(CC)CC,inactive,
Cc1c(C(=O)O)cccc1-n1c(C)cc(/C=C2\C(=O)NC(=O)N(c3ccc4c(c3)OCO4)C2=O)c1C,,28.2 µM (active)
COC(=O)C1=C(c2ccc(Cl)c(C(F)(F)F)c2)C[C@@H]2CC[C@H]1N2C(=O)NC1CC1,7.94% [at 0.501 µM] (inactive),
CC(C)Nc1nc(Cl)nc(NC(C)C)n1,inactive,
c1cncc(CNC2=NCCC2)c1,inactive,
CC(C)(C)[C@]1(O)C[C@@H]2OC(=O)C[C@@]23C(=O)O[C@@H]2OC(=O)[C@H](O)[C@]213,inactive,
COCc1cc(OC(=O)N(C)C)nc(-c2ccc(C)c(Cl)c2)n1,inactive,
Cc1cc(=O)oc2c(C)c(OCC(=O)N3CCN(Cc4ccc5c(c4)OCO5)CC3)ccc12,inactive,
CCC(C)n1c(O)c(/C=N/Nc2nc3c(c(=O)n(C)c(=O)n3C)n2C)c(=O)[nH]c1=S (stereo not drawn),,25.1 µM (active)
Cc1cccc(-n2c(C)nc3cc(C(=O)N4CCC5(CC4)OCCO5)ccc32)c1,inactive,
O=C1NC(=O)C(C/C=C/c2ccccc2)C(=O)N1,,25.1 µM (active)
O=c1[nH]c(=O)n(-c2ccccc2)c(O)c1C=NC12CN3CN(CN(C3)C1)C2,inactive,
O=C(COC(=O)c1ccccc1)Nc1ccccc1Sc1ccccc1,inactive,
O=C(O)c1ccccc1NC(=O)C1C2CCC(O2)C1C(=O)O (stereo not drawn),-2.22% [at 0.501 µM] (inactive),
NC[C@H](O)c1ccc(O)cc1,24.2% [at 21.5 µM] (inactive),
O=C1NC(=O)N(c2ccccc2)C(=O)/C1=C/c1ccc([N+](=O)[O-])s1,,8.91 µM (active)
CN1CCc2nc(SC(C(=O)O)c3ccccc3)c(C#N)c(-c3cccs3)c2C1 (stereo not drawn),,31.6 µM (active)
O=C1/C(=C\c2ccc3c(c2)OCO3)N2CCC1CC2,inactive,
CC1=C2C(=O)C3C(CC=C4CC(OC5OC(O)C(O)C(O)C5CO)CCC43C)C2CCC12OC1CC(C)CNC1C2C (stereo not drawn),inactive,
c1ccc2sc(C3CCCNC3)nc2c1 (stereo not drawn),,44.7 µM (active)
CCOP(=O)(OCC)C(O)c1ccc(OC)cc1OC (stereo not drawn),7.49% [at 59 µM] (inactive),

SMILES,"activity, negative = inhibition",Potency
Cc1ccc(N2C(=O)NC(=O)C(CCc3ccncc3)(Cc3cccc(Cl)c3Cl)C2=O)cc1 (stereo not drawn),inactive,
C[C@]12CC[C@@H]3c4ccc(O)cc4C[C@@H](CCCCCCCCCS(=O)CCCC(F)(F)C(F)(F)F)C3[C@@H]1CC[C@@H]2O (stereo partly drawn),inactive,
CC(=O)NBr,inactive,
Cn1c(O)c(C=Nc2ccc3c(c2)CCC3)c(=O)n(C)c1=O,inactive,
CCN1C[C@@]2(COC)CC[C@H](OC)[C@]34[C@@H]1[C@]1(OCO[C@@]15C[C@@H](OC)C1C[C@H]3[C@H]5[C@@H]1OC)[C@H](O)[C@@H]24,26.9% [at 21.5 µM] (inactive),
Cn1c(O)c(C=NCCN2CCNCC2)c(=O)n(C)c1=O,-6.35% [at 59 µM] (inactive),
COc1ccc(C2CC(c3cccs3)=NN2c2nc(C)c(C(C)=O)s2)cc1OC (stereo not drawn),inactive,
CN(C)[C@@H]1C(=O)C(C(N)=O)=C(O)[C@@]2(O)C(=O)C3=C(O)c4c(O)cccc4[C@@](C)(O)C3CC12 (stereo partly drawn),,22.4 µM (active)
Cc1ccnc(-n2c(C)cc(/C=C3\C(=O)NC(=S)N(C)C3=O)c2C)c1,,6.31 µM (active)
CCCCC/C=C\C/C=C\C/C=C\CCCCCCC(=O)NCCO,inactive,
COC(=O)C1=C(c2ccc(-c3ccccc3)c(F)c2)C[C@@H]2CC[C@H]1N2C(=O)NCc1ccc(F)cc1,12.5% [at 0.501 µM] (inactive),
O=C(NCC(c1cccnc1)N1CCN(c2ccccc2)CC1)Oc1ccccc1 (stereo not drawn),inactive,
O=c1c2ccccc2nc(-c2ccc(Cl)cc2Cl)n1-c1ccncc1,inactive,
COc1ccccc1-c1[se]c2ccccc2c1I,71.9% [at 59 µM] (inactive),
COc1ccccc1N=Nc1c(O)[nH]c(=S)[nH]c1=O,,39.8 µM (active)
CC(=O)N1CN2CN(C(C)=O)CC(C(=O)c3ccc(Br)cc3)(C2)C1,inactive,
CCC(=NCCCO)c1c(O)n(-c2ccc(OC)cc2)c(=O)[nH]c1=O,inactive,
O=C1NC(=O)N(CCc2ccc(F)cc2)C(=O)/C1=C/C=C/c1ccccc1,,70.8 µM (active)
O=C(N/N=C/c1c(O)n(Cc2ccccc2)c(=O)[nH]c1=O)c1ccccc1,inactive,
C=CCN1C(=O)C2(C(C(=O)OCC)=C(N)Oc3c2c(=O)oc2ccccc32)c2ccccc21 (stereo not drawn),inactive,
CN1CCN(/N=C/c2c[nH]c3ccccc23)CC1,inactive,
NCC(O)c1ccc(O)cc1 (stereo not drawn),-5.15% [at 2.33 µM] (inactive) and 25.4% [at 12.7 µM] (inactive),
O=S(=O)(Nc1ccc2[nH]ncc2c1)c1ccccc1Cl,,22.4 µM (active)
CNC(=S)N/N=C1\C2CN3CCN(C2)CC1(c1ccccc1)C3,inactive,

SMILES,"activity, negative = inhibition",Potency
COC(=O)C(O)(c1ccc(NC(=O)c2ccco2)c(OC)c1)C(F)(F)F (stereo not drawn),inactive,
COC(=O)C1=C(c2ccc(C(C)=O)cc2)C[C@@H]2CC[C@H]1N2C(=O)NCCNC(C)=O,23.2% [at 2.33 µM] (inactive),
CN(C)c1ccc(/C=C2\CC3C4CC=C5CC(O)CCC5(C)C4CCC3(C)C2=O)cc1 (stereo not drawn),inactive,
COc1ccc(S(=O)(=O)NCc2ccc(C(=O)N3CCC4(CC3)OCCO4)cc2)cc1,inactive,
CCOC(=O)C1CN(C)CCC1=O (stereo not drawn),26.6% [at 2.33 µM] (inactive),
CCOC(=O)c1c(N)n(Cc2ccccc2)c2nc3ccccc3nc12,inactive,
CN(C)C(=O)Oc1cc(OC(=O)N(C)C)cc(C(O)CNC(C)(C)C)c1 (stereo not drawn),inactive,
N#Cc1ccc(Cn2cc(C(=O)c3ccco3)c3ccccc32)cc1,inactive,
CCc1nc2ccccc2c(=O)n1-c1cccc(OC)c1,inactive,
CN[C@@H]1C[C@H]2O[C@@](C)([C@@H]1OC)n1c3ccccc3c3c4c(c5c6ccccc6n2c5c31)C(=O)NC4,inactive,
CNC(=O)Nc1ccc(C(O)(C(=O)OC)C(F)(F)F)cc1 (stereo not drawn),inactive,
CC1=CC(=Cc2sc3ccccc3[n+]2C)C=C(C)O1,,50.1 µM (active)
c1ccc(CCNC2CCCCCC2)cc1,,7.08 µM (active)
CCCn1c(C(=O)c2ccccc2OC)nc2ccccc21,inactive,
CC(C)c1ccc(O)c(CN2CCN(c3ccccc3)CC2)c1,inactive,
COc1ccc(-c2nn(CCC#N)cc2C(=O)Nc2ccc(C(C)=O)cc2)cc1,inactive,
COC1=C[C@@H]2[C@@H]3Cc4ccc(OC)c(O)c4[C@]2(CCN3C)CC1=O,inactive,
Cc1ccc(C2CN(C)CC2C(=O)c2ccc(F)cc2)cc1 (stereo not drawn),inactive,
Cc1cccc(-n2c(O)c(/C=N/N3CCOCC3)c(=O)[nH]c2=S)c1,,22.4 µM (active)
CNP1(NC)=Nc2nn(-c3ccccc3)c(N)c2C(c2ccccc2)=N1,inactive,
CCOP(=O)(OCC)C(NC(=O)c1ccc(OC)cc1)C(Cl)(Cl)Cl (stereo not drawn),inactive,
